Experimental findings from PubChem BioAssay (EPA / NIEHS) are described below.

Activity calls are given as the source filed them. How the source made its calls: active means hit-call score of the fitted dose curve at least 0.9, where 1 is the maximum; inactive means score below 0.9.

What all share (conditions): mRNA level, 48 h; actives raise or lower the signal
Read-out in assay [1]: Tumor necrosis factor receptor superfamily member 6 (Homo sapiens) (UniProt P25445)
The experiment in a line: LTEA_HepaRG_FAS: Life Technologies and Expression Analysis (LTEA) Assay for Fas cell surface death receptor (FAS) using HepaRG (AID 2283447). The essentials:
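Differentiated HepaRG cells in serum-free induction medium were exposed 48 h to 8 half-log concentrations up to 100 uM in 0.5% DMSO, in duplicate. FAS mRNA was measured by qRT-PCR normalised to ACTB, GAPDH and POLR2A; bidirectional fit versus DMSO.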

Read-out in assay [2]: Cyclin D2 (CCND2), CCND2 (gene 894)
The experiment in a line: LTEA_HepaRG_CCND2: Life Technologies and Expression Analysis (LTEA) Assay for Cyclin D2 (CCND2) using HepaRG (AID 2283449).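 Further: CCND2 transcript measured by TaqMan qRT-PCR and normalised to three housekeeping genes.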 Put shortly: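 HepaRG, 48 h dosing, 8-pt half-log curve from 100 uM, 0.5% DMSO; duplicate wells. Readout: CCND2 transcript by microfluidic qRT-PCR, housekeeping-normalised; bidirectional fit vs DMSO baseline.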

Read-out in assay [3]: Cyclin Dependent Kinase Inhibitor 1A (CDKN1A), CDKN1A (gene 1026)
Kind of assay: LTEA_HepaRG_CDKN1A: Life Technologies and Expression Analysis (LTEA) Assay for Cyclin Dependent Kinase Inhibitor 1A (CDKN1A) using HepaRG (AID 2283450). The essentials: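 Read-out is CDKN1A mRNA by TaqMan qRT-PCR, normalized to three housekeeping genes and fitted in both directions against the DMSO baseline. Human HepaRG cells were treated 48 h with test chemicals up to 100 uM in half-log steps, 0.5% DMSO.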

Read-out in assay [4]: Cyclin D1 (CCND1), CCND1 (gene 595)
The experiment in a line: LTEA_HepaRG_CCND1: Life Technologies and Expression Analysis (LTEA) Assay for Cyclin D1 (CCND1) using HepaRG (AID 2283451). The essentials: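 HepaRG plated 48 h, medium switched to serum-free induction medium, chemicals added in duplicate (top 100 uM, half-log steps, 0.5% DMSO) for 48 h, cells lysed, RNA measured by TaqMan qRT-PCR.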

Read-out in assay [5]: catalase (CAT), CAT (gene 847)
The experiment in a line: LTEA_HepaRG_CAT: Life Technologies and Expression Analysis (LTEA) Assay for catalase (CAT) using HepaRG (AID 2283452). The essentials:
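HepaRG cells in serum-free induction medium, 0.5% DMSO vehicle, exposed 48 h in duplicate over 8 half-log concentrations from 100 uM. CAT mRNA measured by qRT-PCR, normalized to ACTB, GAPDH, POLR2A; bidirectional fit versus DMSO.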

Read-out in assay [6]: flavin-containing dimethylaniline monooxygenases 3 (FMO3), FMO3 (gene 2328)
Kind of assay: LTEA_HepaRG_FMO3: Life Technologies and Expression Analysis (LTEA) Assay for flavin-containing dimethylaniline monooxygenases 3 (FMO3) using HepaRG (AID 2283453).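 On AC50: differentiated human HepaRG liver cells in serum-free induction medium.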 Put shortly: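 FMO3 transcript quantified by TaqMan qRT-PCR against three housekeeping genes after 48 h chemical exposure of HepaRG cells. Eight-point half-log series, top 100 uM, 0.5% DMSO vehicle; phenobarbital 1mM induction control; up- or down-regulation fitted.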

Read-out in assay [7]: Forkhead box O1 (FOXO1), FOXO1 (gene 2308)
Kind of assay: LTEA_HepaRG_FOXO1: Life Technologies and Expression Analysis (LTEA) Assay for Forkhead box O1 (FOXO1) using HepaRG (AID 2283456). The essentials:
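HepaRG, 48 h exposure, 8-pt half-log series from 100 uM in 0.5% DMSO, duplicates; Fluidigm qRT-PCR mRNA, housekeeping-normalised; bidirectional fit vs DMSO baseline.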

Read-out in assay [8]: growth arrest and DNA damage 45 (GADD45A), GADD45A (gene 1647)
Kind of assay: LTEA_HepaRG_GADD45A: Life Technologies and Expression Analysis (LTEA) Assay for growth arrest and DNA damage 45 (GADD45A) using HepaRG (AID 2283458). Put shortly: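 Transcript induction or loss, quantified by TaqMan qRT-PCR against three housekeeping genes, is the read-out. HepaRG cells received chemicals for 48 h across eight half-log concentrations from 100 uM in 0.5% DMSO; gain and loss fitted relative to DMSO.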

Read-out in assay [9]: Forkhead box O3 (FOXO3), FOXO3 (gene 2309)
Kind of assay: LTEA_HepaRG_FOXO3: Life Technologies and Expression Analysis (LTEA) Assay for Forkhead box O3 (FOXO3) using HepaRG (AID 2283459). Put shortly:
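qRT-PCR readout of FOXO3 transcript, normalized to three housekeeping genes (ACTB, GAPDH, POLR2A); gain or loss fitted against 0.5% DMSO vehicle. HepaRG cells, 48 h chemical exposure, 8-point half-log series, top 100 uM.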

Read-out in assay [10]: ABC Transporter (ABCB1), ABCB1 (gene 5243)
Kind of assay: LTEA_HepaRG_ABCB1: Life Technologies and Expression Analysis (LTEA) Assay for ABC Transporter (ABCB1) using HepaRG (AID 2283460). Put shortly:
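HepaRG, 48 h exposure, 8-pt half-log series from 100 uM, 0.5% DMSO vehicle, duplicates. Readout: ABCB1 transcript by Fluidigm TaqMan qRT-PCR, housekeeping-normalized; bidirectional curve fit vs DMSO baseline.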

Read-out in assay [11]: CFLAR gene, CFLAR (gene 8837)
The experiment in a line: LTEA_HepaRG_CFLAR: Life Technologies and Expression Analysis (LTEA) Assay for CFLAR gene using HepaRG (AID 2283455). The essentials: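 qRT-PCR read-out (Fluidigm/TaqMan) of CFLAR mRNA, normalized to three housekeeping genes, in differentiated human HepaRG cells after 48 h chemical exposure; 8-point half-log series from 100 uM in 0.5% DMSO; bidirectional curve fitting versus DMSO.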

Read-out in assay [12]: Cytochrome P450 (CYP1A1), CYP1A1 (gene 1543)
The experiment in a line: LTEA_HepaRG_CYP1A1: Life Technologies and Expression Analysis (LTEA) Assay for Cytochrome P450 (CYP1A1) using HepaRG (AID 2283454). The essentials:
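HepaRG, 48 h post-plating switched to serum-free induction medium; 8-pt conc-response (top 100 uM, half-log, 0.5% DMSO), duplicates, 48 h. Lysis in RLT, TaqMan qRT-PCR for CYP1A1; gain or loss vs DMSO.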

Read-out in assay [13]: Fatty acid synthase (Homo sapiens) (UniProt P49327)
Kind of assay: LTEA_HepaRG_FASN: Life Technologies and Expression Analysis (LTEA) Assay for Fatty Acid Synthase (FASN) using HepaRG (AID 2283448). The essentials:
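Cells were plated, cultured 48 h, switched to serum-free induction medium, then dosed in duplicate (max 100 uM, half-log dilutions, 0.5% DMSO) for 48 h. RNA was then isolated and FASN quantified by qRT-PCR.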

Fatty acid synthase (Homo sapiens), sequence (P49327 whole entry, looked up): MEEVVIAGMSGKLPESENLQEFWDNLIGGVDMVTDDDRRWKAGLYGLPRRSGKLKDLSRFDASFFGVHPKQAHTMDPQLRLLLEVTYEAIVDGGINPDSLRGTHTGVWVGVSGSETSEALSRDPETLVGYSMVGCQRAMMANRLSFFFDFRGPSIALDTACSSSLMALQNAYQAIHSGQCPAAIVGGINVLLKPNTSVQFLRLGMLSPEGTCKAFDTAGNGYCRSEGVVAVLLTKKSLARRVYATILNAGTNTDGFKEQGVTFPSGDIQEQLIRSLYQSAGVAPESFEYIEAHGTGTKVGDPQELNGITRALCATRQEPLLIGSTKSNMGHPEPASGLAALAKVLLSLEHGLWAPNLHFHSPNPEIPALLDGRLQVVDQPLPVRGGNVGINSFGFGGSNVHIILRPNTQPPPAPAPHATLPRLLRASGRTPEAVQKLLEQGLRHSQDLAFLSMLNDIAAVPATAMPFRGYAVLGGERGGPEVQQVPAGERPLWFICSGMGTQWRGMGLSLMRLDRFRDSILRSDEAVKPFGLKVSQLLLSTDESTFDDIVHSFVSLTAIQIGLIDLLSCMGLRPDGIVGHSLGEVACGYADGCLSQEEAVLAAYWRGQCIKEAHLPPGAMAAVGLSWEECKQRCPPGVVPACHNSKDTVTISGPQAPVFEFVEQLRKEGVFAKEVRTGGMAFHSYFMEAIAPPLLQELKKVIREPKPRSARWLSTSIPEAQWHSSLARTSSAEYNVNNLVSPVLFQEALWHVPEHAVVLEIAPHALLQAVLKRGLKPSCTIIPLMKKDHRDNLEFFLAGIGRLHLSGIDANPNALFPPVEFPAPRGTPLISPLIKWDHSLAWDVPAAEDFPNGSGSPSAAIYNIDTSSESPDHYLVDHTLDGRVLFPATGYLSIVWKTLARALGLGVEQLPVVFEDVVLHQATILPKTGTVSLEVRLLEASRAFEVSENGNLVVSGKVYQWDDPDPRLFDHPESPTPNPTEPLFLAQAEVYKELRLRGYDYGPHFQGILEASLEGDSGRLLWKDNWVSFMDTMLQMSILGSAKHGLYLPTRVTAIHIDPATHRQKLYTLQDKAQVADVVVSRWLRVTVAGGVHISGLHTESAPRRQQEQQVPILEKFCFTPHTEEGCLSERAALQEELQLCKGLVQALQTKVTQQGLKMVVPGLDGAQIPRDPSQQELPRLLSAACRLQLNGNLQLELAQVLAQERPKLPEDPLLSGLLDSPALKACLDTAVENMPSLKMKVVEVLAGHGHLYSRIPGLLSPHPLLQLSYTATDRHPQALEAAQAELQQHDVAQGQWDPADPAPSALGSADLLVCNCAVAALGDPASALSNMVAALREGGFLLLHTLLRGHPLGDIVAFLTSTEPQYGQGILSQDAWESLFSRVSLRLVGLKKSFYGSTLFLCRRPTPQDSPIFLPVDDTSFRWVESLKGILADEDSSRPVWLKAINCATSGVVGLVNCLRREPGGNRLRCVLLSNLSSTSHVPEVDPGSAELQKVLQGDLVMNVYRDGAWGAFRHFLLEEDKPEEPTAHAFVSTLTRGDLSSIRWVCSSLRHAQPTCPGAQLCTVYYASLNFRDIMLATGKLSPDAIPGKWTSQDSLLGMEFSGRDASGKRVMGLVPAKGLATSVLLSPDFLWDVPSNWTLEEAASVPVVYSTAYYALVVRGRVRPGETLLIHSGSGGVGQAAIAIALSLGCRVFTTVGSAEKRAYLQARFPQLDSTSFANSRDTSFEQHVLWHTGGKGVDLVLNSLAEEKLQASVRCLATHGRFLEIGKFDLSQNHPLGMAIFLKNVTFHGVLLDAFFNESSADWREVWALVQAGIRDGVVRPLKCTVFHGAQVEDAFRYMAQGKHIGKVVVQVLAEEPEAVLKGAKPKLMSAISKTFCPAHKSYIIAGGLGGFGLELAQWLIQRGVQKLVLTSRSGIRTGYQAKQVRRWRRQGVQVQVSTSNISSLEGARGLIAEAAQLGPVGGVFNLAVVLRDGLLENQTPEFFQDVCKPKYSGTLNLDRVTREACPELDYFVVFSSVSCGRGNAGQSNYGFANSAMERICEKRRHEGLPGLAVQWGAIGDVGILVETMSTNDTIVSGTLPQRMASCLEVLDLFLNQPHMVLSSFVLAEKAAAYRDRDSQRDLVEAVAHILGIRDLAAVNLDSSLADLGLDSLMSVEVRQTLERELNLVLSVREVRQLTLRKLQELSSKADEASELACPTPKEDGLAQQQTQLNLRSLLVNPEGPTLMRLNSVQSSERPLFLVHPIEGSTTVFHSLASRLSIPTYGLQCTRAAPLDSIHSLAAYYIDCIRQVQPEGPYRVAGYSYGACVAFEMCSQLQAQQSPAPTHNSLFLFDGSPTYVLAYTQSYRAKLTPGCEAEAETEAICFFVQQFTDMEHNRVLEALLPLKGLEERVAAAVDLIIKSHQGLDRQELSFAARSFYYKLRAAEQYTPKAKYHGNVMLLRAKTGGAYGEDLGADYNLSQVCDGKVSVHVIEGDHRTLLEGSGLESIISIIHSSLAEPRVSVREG

The term AC50 denotes the concentration at which the activity in the assay is half-maximal. `CC(C)CCCCCCOC(=O)C1CCCCC1C(=O)OCCCCCCC(C)C` (stereo unspecified): the outcome in assay [1], in assay [2], in assay [3], in assay [4], in assay [5] and in assay [6] was inactive. Also, the outcome in assay [7], in [9] and in [10] was inactive. Also, in [8], the AC50 was 0.00316 µM (active).

With `Cn1c(=O)c2[nH]cnc2n(C)c1=O`, the outcome in assay [1], in assay [2], in assay [3], in [5], in assay [6] and in assay [7] was inactive. Moreover, the compound was called inactive in [8], in assay [9] and in [10].

Take `NNC(=O)c1ccncc1`: the outcome in [1], in assay [2], in [3], in [5], in assay [6] and in assay [11] was inactive. Besides, the compound was classed as inactive in assay [7], in [8], in assay [9] and in assay [10].

Take `CC1(C)C(=O)N(Cl)C(=O)N1Cl`: the compound was classed as inactive in assay [1], in assay [2], in assay [3], in assay [5], in assay [6] and in [11]. In addition, the call in [7], in assay [8], in assay [9] and in [10] was inactive. In addition, in assay [12], the AC50 was 50 µM (active).

For the compound `O=C(O)c1cccc(C[C@@H]2COc3ccc(OCc4nc5cc(F)ccc5s4)cc3[C@@H]2O)c1`, the result in assay [1], in assay [2], in assay [3], in [4], in assay [6] and in [7] was inactive. Also, the result in assay [8], in assay [9] and in assay [10] was inactive. The half-maximal activity concentration (AC50) was 50 µM (active) in assay [5] and 33.4 µM (active) in assay [12].

Turning to `O=S1(=O)CCCO1`, the result in assay [1], in [2], in [3], in assay [5], in [6] and in assay [7] was inactive. Moreover, the compound was called inactive in [8], in assay [9] and in assay [10].

Regarding `COCc1nnc(-c2ccc[n+]([O-])c2)n1-c1c(Cl)c(Cl)cc2[nH]c(=O)c(=O)[nH]c12`, the compound was classed as inactive in assay [1], in assay [13], in assay [2], in assay [3], in assay [5] and in assay [6]. For the same compound, the outcome in [7], in assay [8], in assay [9] and in [10] was inactive.

With `NC(=O)N1c2ccccc2C=Cc2ccccc21`, the compound was called inactive in assay [1], in [3], in [5], in assay [6], in assay [12] and in [7]. The outcome in assay [8], in assay [9] and in [10] was inactive.

As for `CCCCCCCCCCCCCCCCOS(=O)(=O)O`, the result in assay [1], in assay [2], in [3], in [4], in assay [5] and in [6] was inactive. Besides, the call in [7], in assay [8], in [9] and in [10] was inactive. The AC50 in assay [12] is 14.9 µM (active).

For the compound `CC(C)CC(C)O` (stereo unspecified), the outcome in assay [1], in assay [2], in assay [3], in assay [4], in assay [5] and in [6] was inactive. The result in assay [11], in assay [7], in assay [8], in [9] and in [10] was inactive. Besides, the AC50 in assay [12] is 50 µM (active).

As to `CCc1ccc(O)c(C(C)(C)C)c1`, the outcome in [1], in [13], in [3], in [5], in assay [6] and in assay [7] was inactive. Further, the result in assay [8], in assay [9] and in assay [10] was inactive.

Turning to `OC[C@H]1O[C@@](CO)(O[C@H]2O[C@H](CO)[C@@H](O)[C@H](O)[C@H]2O)[C@@H](O)[C@@H]1O`, the result in assay [1], in assay [2], in assay [3], in [5], in assay [6] and in assay [7] was inactive. Besides, the result in assay [8], in assay [9] and in assay [10] was inactive. In assay [12], the AC50 is 67.1 µM (active).

For the compound `CCCCOC(=O)c1ccccc1`, the compound was classed as inactive in [1], in [2], in [3], in [5], in [6] and in [12]. The outcome in assay [7], in assay [8], in [9] and in assay [10] was inactive.

Take `CCCC(CCC)C(=O)O`: the call in assay [1], in assay [2], in assay [3], in [4], in assay [5] and in [6] was inactive. For the same compound, the compound was classed as inactive in [11], in assay [7], in assay [8], in assay [9] and in assay [10]. Also, the AC50 in [12] is 64.3 µM (active).

For `OCc1ccccc1`, the compound was called inactive in assay [1], in assay [2], in [3], in assay [5], in assay [6] and in assay [12]. In addition, the result in [7], in assay [8], in [9] and in assay [10] was inactive.

As for `OCCOCCOCCO`, the outcome in [1], in assay [13], in assay [2], in [3], in assay [5] and in assay [6] was inactive. Further, the compound was classed as inactive in assay [7], in assay [8] and in [9]. Moreover, the concentration at half-maximal activity (AC50) in [10] was 0.115 µM (active).

In the case of `O=C(NO)C1(NS(=O)(=O)c2ccc(Oc3ccc(F)cc3)cc2)CCOCC1`, the result in [1], in assay [2], in assay [7], in assay [8], in assay [9] and in [10] was inactive. Besides, the AC50 in [3] was 85.1 µM (active); in [5], 85.5 µM (active); in [6], 76.5 µM (active).

Regarding `CC(C)C(=O)Nc1ccc([N+](=O)[O-])c(C(F)(F)F)c1`, the AC50 in assay [1] is 67 µM (active); in [3] it was 50 µM (active); in assay [5] it was 62.1 µM (active); in [6], 50 µM (active); in assay [7] it was 50 µM (active); in assay [8], 67.9 µM (active). Besides, the result in [2], in assay [9] and in [10] was inactive.

Turning to `CCc1cccc(CC)c1N`, the call in [1], in [2], in assay [3], in assay [5], in assay [6] and in [7] was inactive. Further, the call in assay [8], in assay [9] and in [10] was inactive.

Turning to `O=C(O)c1ccc2c(c1)nc(C(=O)NC1CCN(C3CC3)CC1)n2Cc1cc(-c2ccc(Cl)s2)on1`, the call in assay [1], in [2], in [3], in assay [4], in [5] and in assay [6] was inactive. The compound was classed as inactive in assay [11], in assay [7], in assay [8], in assay [9] and in assay [10].
